# Bcl-xL primary – Bcl-xL (human) inhibition; inhibition, % at 10.9 µM; Q07817; GST-Bcl-xL / FITC-Bim BH3 peptide fluorescence polarization; 320,000 compounds, 0.7% hits; AID 2129;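 active = inhibition above the mean of all tested compounds plus 3 SD, cutoff set per campaign, cut at about 30% in these data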;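 note: 0% = DMSO wells and 100% = unlabeled Bim-BH3 peptide competitor; inhibitors lower millipolarization by displacing the labeled peptide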
# Target sequence (Q07817 whole entry, looked up): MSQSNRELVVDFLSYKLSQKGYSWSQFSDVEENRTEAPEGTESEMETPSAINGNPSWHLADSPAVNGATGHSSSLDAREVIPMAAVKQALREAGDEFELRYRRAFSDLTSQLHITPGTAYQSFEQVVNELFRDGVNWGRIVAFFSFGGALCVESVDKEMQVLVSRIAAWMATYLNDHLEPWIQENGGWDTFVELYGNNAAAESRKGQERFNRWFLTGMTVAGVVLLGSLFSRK
# RTF Ca sens act – increases calcium sensitivity of human cardiac regulated thin filaments. IANBD-labeled TnC RTF fluorescence at EC20 calcium; 0% EC20 calcium, 100% full calcium. P19429+P45379. 340,000 compounds, 0.24% hits. activation, % at 7.2 µM;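 active = activation above the mean over all tested compounds plus 3 SD, cut at about 30% in these data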;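 note: rise in fluorescence read as greater calcium sensitivity of cardiac thin filaments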
# Cardiac RTF inh – cardiac RTF calcium desensitization; P19429+P45379; IANBD-labeled cardiac RTF, Ca2+ fluorescence; inhibition, % at 7.15 µM; 340,000 compounds, 0.12% hits; AID 493244;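 active = inhibition above the mean inhibition of all tested compounds plus 3 SD, cut at about 17% in these data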;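 note: assay run at fixed EC70 calcium of 1.6 mM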
# GLD-1 RNA inh – GLD-1-TGE RNA interaction inhibition (C. elegans); Q17339; inhibition, % at 5.96 µM; purified GLD-1 + fluorescein TGE RNA, fluorescence polarization; AID 2280; 320,000 compounds, 0.44% hits;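 active = percent inhibition above a per-plate cutoff, the plate mean of test compounds plus 3 SD, cut at about 30% in these data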;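 note: 0% = DMSO wells with GLD-1 and probe and 100% = wells lacking GLD-1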
# eLon inh – inhibits E. coli Lon protease; P0A9M0; purified E. coli Lon protease, fluorescence polarization; inhibition, % at 7.94 µM; 360,000 compounds, 0.42% hits; in the data active = inhibition above about 13%, passing the limit was not always enough;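 note: 0% = enzyme with probe and DMSO and 100% = no enzyme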
# E coli Lon conf – confirmation of E. coli Lon protease inhibitors. shares compounds with eLon inh. 1,400 compounds, 31% hits. inhibition, % at 7.94 µM. AID 602230. purified E. coli Lon, fluorescence polarization; in the data active = inhibition above about 16%;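 note: 0% = enzyme with probe and DMSO and 100% = no enzyme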
# Starred values were filed as active, the others as inactive; x = no result given; + = active, no number; ! = a repeat was not active. This is a sample that favours compounds with a hit; in the whole collection about 1.2% have one here.
SMILES,Bcl-xL primary,RTF Ca sens act,Cardiac RTF inh,GLD-1 RNA inh,eLon inh,E coli Lon conf
COCCNC(=O)NC(=O)CN1CCCc2ccccc21,51.1*,-3.7,1.8,-5.2,48.0*,6.5
O=C1NC(=O)C2(N1)c1ccccc1-c1ccccc12,x,5.5,3.5,x,-4.3,x
Cc1cccc(NC(=O)C2CCCN(S(=O)(=O)c3c(C)nn(C)c3C)C2)c1 (stereo not given),1.5,3.2,-1.9,-4.9,-2.3,x
Cc1ccc(NC(=O)COC(=O)c2ccc(Br)o2)cc1S(=O)(=O)N1CCCCC1,2.5,-1.8,-1.5,3.4,22.6*,20.3*
CN(C)CCCn1c2c3ccccc3ccc2c2oc(=O)c3ccccc3c21,x,-4.8,-2.0,x,+,23.2*
COc1ccc(CNC(=O)N2CCN(c3cccc(Cl)c3)CC2)cc1OC,-1.8,-5.7,-2.4,-7.5,8.2,x
O=C(COC(=O)c1ccc(CN2CCCC2=O)cc1)Nc1ccc(F)cc1,3.0,-1.5,10.7,3.8,-6.1,x
COCCN1C=C2C(=O)C(C)(OC(=O)C3CCCC3)C(=O)C(c3ccccc3)=C2C=C1CCCC(=O)OC (stereo not given),18.2,0.0,-6.2,14.2,8.9,x
O=C(COc1ccc(F)cc1)Nc1nc(-c2ccccn2)cs1,4.7,-1.1,-5.5,5.8,18.5*,-10.2
CC(=O)Nc1cccc(NC(=O)c2cccc(-c3ccc(O)cc3)c2)c1,1.6,6.5,-10.3,-1.3,-3.8,x
CCc1ccccc1Nc1nc(N)nc(CSc2nnc3ccccn23)n1,3.5,6.7,1.7,5.7,61.6*,-2.9
CCCCCN(C(=O)COC(=O)COc1c(C)cc(C)cc1C)c1c(N)n(CCCC)c(=O)[nH]c1=O,-3.1,-0.6,6.3,-5.0,3.1,x
Cc1ccc(C(O)c2ncc(-c3cccc(C(F)(F)F)c3)[nH]2)cc1 (stereo not given),x,x,x,x,14.9*,2.2
CNC(=O)NC(=O)CSc1nnc(C(F)(F)F)n1C,0.7,-2.5,-4.0,0.5,-17.4,x
Oc1ccccc1/C=N/c1c(-c2ccco2)nc2ccccn12,23.9,2.8,-7.2,14.5,30.5*,2.5
CC(=O)Nc1ccc(NC(=O)CSc2ccc(-c3ccco3)nn2)cc1,6.4,3.4,-2.7,3.1,17.2*,-6.2
CCN(C(=O)COC(=O)C(c1ccccc1)c1ccccc1)c1c(N)n(Cc2ccccc2)c(=O)[nH]c1=O,x,8.9,-0.1,x,24.8*,-1.8
CC1CCc2nc(NC(=O)C3COc4ccccc4O3)sc2C1 (stereo not given),3.9,2.3,-3.7,-10.8,33.9*,0.1
COC(=O)c1c(O)ccc(Oc2ccccc2)c1C(=O)OC,-1.4,-5.0,-4.5,-2.9,-3.6,x
Cc1cc(C(C)(C)C)oc1C(=O)N(CC(=O)NC1CCCC1)Cc1ccccc1Cl,-1.6,-12.3,-7.6,7.4,133.2*,3.2
O=C1CN(C(=O)c2ccccc2F)C(c2ccccc2)c2cc(F)ccc2N1 (stereo not given),-0.3,-0.3,-3.4,2.5,18.5*,-9.9
O=C(O)CCCNc1cc(N2CCN(C(=O)c3ccco3)CC2)c2noc3c2c1C(=O)c1ccccc1-3,134.8*,8.5,-31.5,98.6*,26.3*,131.9*
C=CCn1c(C)cc(C(=O)COC(=O)C2CC(=O)N(CCc3ccc(OC)c(OC)c3)C2)c1C (stereo not given),-3.6,-3.9,-18.8,-1.1,-3.1,x
O=C(O)c1ccc(CN2C(=O)CSC2=S)cc1,26.5,8.3,3.7,-0.9,15.8*,-7.0
O=C(Cn1c(=O)n(Cc2ccco2)c(=O)c2c3c(sc21)CCCC3)Nc1ccccc1,-1.0,2.9,-12.7,-2.7,3.9,x
SMILES,Bcl-xL primary,RTF Ca sens act,Cardiac RTF inh,GLD-1 RNA inh,eLon inh,E coli Lon conf
COc1ccc(NC(=O)Nc2sc(NS(=O)(=O)c3ccccc3)nc2C)cc1,9.3,12.7,0.0,-3.0,14.4*,-3.2
CCc1nn(CCCC(=O)NCc2ccccc2Br)c(=O)c2cc3occc3n12,-0.4,3.5,0.1,5.7,-30.2,x
O=C1CN(S(=O)(=O)c2cccc(Cl)c2Cl)CCN1,x,-2.5,0.3,x,43.9*,14.4
OC(CN1CCCCC1)c1ccc2c3c(cccc13)CC2 (stereo not given),x,-0.9,0.4,x,69.7*,3.5
Nc1nc(NCCO)nc(N2CCCCCC2)c1[N+](=O)[O-],-2.3,-4.3,-7.9,7.3,6.2,x
Cc1cc2nc3c(=O)[nH]c(=S)[nH]c3nc2cc1NC(=O)C(F)(F)F,+,65.1*,-175.7,185.0*,+,144.5*
Cc1c(N=C2N=C(NC(=O)Nc3ccc(Cl)cc3)c3ccccc32)c(=O)n(-c2ccccc2)n1C,0.6,23.8,-4.0,-14.7,-4.7,x
CCCCCCc1cc2cc(S(=O)(=O)c3ccc(F)c(Cl)c3)c(=O)oc2cc1O,6.8,-14.6,-10.0,97.0*,83.5*,-51.4
Cc1ccc(C=Nc2cccnc2N)cc1,60.3*,9.2,-40.8,79.8*,+,4.8
Cc1noc(-c2ccccc2)c1NC(=O)Nc1ccc2nc([C@H]3C[C@H](O)[C@@H](CO)O3)[nH]c2c1,x,x,x,x,16.6*,1.7
CO/N=C\CC(=O)Nc1ccc(Cl)c(Cl)c1,3.0,4.8,-3.2,2.9,17.4*,13.9
Cc1cc(C)c(C#N)c(N2CCN(CCOc3ccc(Cl)cc3)CC2)n1,11.4,-10.1,-7.9,5.5,2.3,x
Cc1ccccc1C(=O)N1CCN(c2ccc(N3CCOCC3)nn2)CC1,0.0,-1.6,-11.4,3.5,22.7*,6.2
CCOc1ccc(N2CC(NS(=O)(=O)c3cccnc3)CC2=O)cc1 (stereo not given),0.5,-4.0,-11.1,2.3,3.5,x
CCC1=Nc2cc(C(=O)NCC3CCCO3)ccc2Sc2ccc(Br)cc21 (stereo not given),-3.8,0.6,-11.2,-2.6,-5.1,x
Cc1cc(NC(=O)CSc2nc(N)c(NC(=O)c3ccccc3F)c(=O)[nH]2)no1,5.7,2.5,-3.4,4.3,-7.3,x
Fc1ccc(NC(=S)SCc2ccc3c(c2)OCO3)cc1F,x,x,x,x,11.7,x
O=C(OCc1nnc(-c2ccccc2)o1)c1cccc(S(=O)(=O)N2CCOCC2)c1,1.9,2.9,-2.9,3.1,-7.3,x
CCOc1ccccc1NC(=O)C(c1ccccc1)N1CCN(CC(=O)N2CCOCC2)CC1 (stereo not given),-2.4,0.3,-9.0,3.8,-2.6,x
Cc1ccc(C2C3CN(C(C)C)CC=C3C(C#N)=C(N)C2(C#N)C#N)cc1 (stereo not given),109.0*,136.1*,-130.2,109.1*,35.6*,47.8*
CCOC(=O)C1CCCN(C(=O)C2c3ccccc3Oc3ccccc32)C1 (stereo not given),+,92.8*,-109.3,188.5*,+,36.4*
Cc1cccc(NC(=O)CSc2nnc(Cc3ccccc3)o2)c1,7.3,-1.7,-4.3,0.5,8.0,x
O=C(CSc1nc2ccccc2s1)NC1CCCC1,5.7,3.3,2.7,2.9,22.8*,3.1
CC(=O)Nc1ccc(NC(=O)C(C)OC(=O)c2ccc(S(=O)(=O)N3CCCCC3)cc2)cc1 (stereo not given),x,-3.2,2.6,0.7,67.1*,4.8
Cc1[nH]c2ccccc2c1/C=N/NC(=O)c1cccc(F)c1,4.2,6.2,-8.7,-1.0,30.6*,6.9
